Paper PMC7862700, “An all-to-all approach to the identification of sequence-specific readers for epigenetic DNA modifications on cytosine”

How the values were obtained:
Assay in all cases: DAPPL (digital affinity profiling via proximity ligation, sequencing); 10 mM Tris-HCl pH 7.5, 50 mM NaCl, 1 mM DTT, 4% glycerol, room temperature, 30 min; GST-TFs on glutathione beads, 16-mer random dsDNA library, 0.1% formaldehyde crosslink after washing; high values mean tight binding
[1] = target: T1, FEV (Homo sapiens, UniProt Q99581 1-238); conditions: protein: recombinant; tags: N-terminal GST; dsDNA, one strand shown
T1 sequence: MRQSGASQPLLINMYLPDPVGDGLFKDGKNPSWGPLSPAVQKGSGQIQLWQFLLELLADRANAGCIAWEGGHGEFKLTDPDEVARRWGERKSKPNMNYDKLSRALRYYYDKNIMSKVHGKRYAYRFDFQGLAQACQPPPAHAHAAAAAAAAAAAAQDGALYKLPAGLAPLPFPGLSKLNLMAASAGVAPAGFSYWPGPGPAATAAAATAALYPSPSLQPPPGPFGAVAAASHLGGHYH
In short: (§1)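 Human transcription factors were made in yeast as GST fusions, captured on glutathione beads and barcoded with DNA. With a tag-only sample included, the pool was incubated with 200 nmole of a random double-stranded 16-mer DNA library in Tris/NaCl/DTT/glycerol buffer at room temperature for 30 min, then crosslinked with 0.1% formaldehyde after washing, ligated by proximity, amplified and sequenced. For binding signal, each hexamer's read frequency for a factor is divided by its frequency for the tag-only sample.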

[2] = target: ETV5 (Homo sapiens, UniProt P41161 1-510); conditions: protein: recombinant; tags: N-terminal GST; dsDNA, one strand shown
ETV5, sequence (P41161 whole entry): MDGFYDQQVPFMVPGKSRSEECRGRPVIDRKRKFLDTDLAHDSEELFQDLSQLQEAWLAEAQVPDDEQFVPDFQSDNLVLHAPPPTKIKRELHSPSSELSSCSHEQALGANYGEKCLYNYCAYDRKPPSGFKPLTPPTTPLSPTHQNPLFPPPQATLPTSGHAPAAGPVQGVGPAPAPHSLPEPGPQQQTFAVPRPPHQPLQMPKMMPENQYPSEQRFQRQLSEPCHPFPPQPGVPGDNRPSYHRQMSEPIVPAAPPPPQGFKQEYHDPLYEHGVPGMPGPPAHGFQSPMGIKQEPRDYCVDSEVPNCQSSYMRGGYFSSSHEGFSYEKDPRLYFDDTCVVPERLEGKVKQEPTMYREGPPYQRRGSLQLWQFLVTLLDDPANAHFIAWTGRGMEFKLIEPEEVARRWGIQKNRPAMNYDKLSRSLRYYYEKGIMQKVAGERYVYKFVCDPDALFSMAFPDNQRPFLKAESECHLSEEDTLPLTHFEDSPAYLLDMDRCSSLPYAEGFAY
In short: as §1

[3] = target: HSF1 (Homo sapiens, UniProt Q00613 1-529); conditions: protein: recombinant; tags: N-terminal GST; chain copies: 3; dsDNA, one strand shown
HSF1, sequence (Q00613 whole entry): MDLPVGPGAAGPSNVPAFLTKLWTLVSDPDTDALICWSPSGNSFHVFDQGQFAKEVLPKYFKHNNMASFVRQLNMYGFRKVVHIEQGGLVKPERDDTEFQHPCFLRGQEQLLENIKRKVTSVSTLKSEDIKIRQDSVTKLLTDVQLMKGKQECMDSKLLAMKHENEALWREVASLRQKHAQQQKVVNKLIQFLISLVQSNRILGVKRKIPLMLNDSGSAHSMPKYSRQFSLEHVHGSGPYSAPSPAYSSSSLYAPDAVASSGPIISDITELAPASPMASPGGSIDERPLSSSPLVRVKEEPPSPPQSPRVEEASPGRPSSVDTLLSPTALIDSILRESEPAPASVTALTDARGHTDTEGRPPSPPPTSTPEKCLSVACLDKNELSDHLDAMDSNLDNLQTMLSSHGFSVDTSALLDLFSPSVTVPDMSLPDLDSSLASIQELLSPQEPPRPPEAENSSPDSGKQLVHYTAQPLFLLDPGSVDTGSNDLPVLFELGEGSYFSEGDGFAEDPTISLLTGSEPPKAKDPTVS
In short: as §1

[4] = target: T2, SPIC (Homo sapiens, UniProt Q8N5J4 1-248); conditions: protein: recombinant; tags: N-terminal GST; dsDNA, one strand shown
T2 sequence: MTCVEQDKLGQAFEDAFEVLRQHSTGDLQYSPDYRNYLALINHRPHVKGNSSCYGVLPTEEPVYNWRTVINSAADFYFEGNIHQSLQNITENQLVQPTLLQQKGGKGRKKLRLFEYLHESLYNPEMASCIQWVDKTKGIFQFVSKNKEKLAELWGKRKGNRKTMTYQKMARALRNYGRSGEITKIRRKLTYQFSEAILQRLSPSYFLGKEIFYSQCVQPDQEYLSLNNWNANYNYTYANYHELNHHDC
In short: as §1

[5] = target: ELF4 (Homo sapiens, UniProt Q99607 1-663); conditions: protein: recombinant; tags: N-terminal GST; dsDNA, one strand shown
ELF4, sequence (Q99607 whole entry): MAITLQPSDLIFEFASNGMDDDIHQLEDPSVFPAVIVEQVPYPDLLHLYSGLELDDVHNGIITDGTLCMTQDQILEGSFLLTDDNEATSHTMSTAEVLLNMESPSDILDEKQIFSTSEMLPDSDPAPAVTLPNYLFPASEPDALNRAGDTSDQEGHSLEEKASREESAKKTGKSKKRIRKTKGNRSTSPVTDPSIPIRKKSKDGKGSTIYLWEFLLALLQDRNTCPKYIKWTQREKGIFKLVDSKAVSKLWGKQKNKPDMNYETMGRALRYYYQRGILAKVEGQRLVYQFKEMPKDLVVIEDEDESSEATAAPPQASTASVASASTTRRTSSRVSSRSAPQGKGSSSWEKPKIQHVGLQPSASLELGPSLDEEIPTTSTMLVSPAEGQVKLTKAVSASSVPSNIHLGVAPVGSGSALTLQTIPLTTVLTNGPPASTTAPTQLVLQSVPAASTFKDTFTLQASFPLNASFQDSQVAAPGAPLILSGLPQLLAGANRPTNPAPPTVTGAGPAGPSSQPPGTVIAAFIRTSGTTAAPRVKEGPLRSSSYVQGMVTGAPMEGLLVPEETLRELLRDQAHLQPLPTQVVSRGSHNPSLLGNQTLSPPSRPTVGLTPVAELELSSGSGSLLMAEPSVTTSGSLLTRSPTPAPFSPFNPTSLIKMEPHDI
In short: as §1

[6] = target: T3, ELK4 (Homo sapiens, UniProt P28324-2 1-405); conditions: protein: recombinant; tags: N-terminal GST; dsDNA, one strand shown
T3 sequence: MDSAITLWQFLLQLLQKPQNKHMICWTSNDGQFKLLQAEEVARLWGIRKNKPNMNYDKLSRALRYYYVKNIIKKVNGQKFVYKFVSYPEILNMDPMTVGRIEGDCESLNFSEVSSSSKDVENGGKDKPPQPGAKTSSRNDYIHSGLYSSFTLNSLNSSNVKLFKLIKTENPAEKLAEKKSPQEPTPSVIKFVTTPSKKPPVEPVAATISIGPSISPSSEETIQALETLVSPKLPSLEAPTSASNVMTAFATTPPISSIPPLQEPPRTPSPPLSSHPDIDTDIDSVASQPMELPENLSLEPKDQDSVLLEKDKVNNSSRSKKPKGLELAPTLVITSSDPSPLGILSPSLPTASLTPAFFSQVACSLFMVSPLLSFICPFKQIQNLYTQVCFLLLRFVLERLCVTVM
In short: as §1

[7] = target: T4, ETV2 (Homo sapiens, UniProt O00321 1-342); conditions: protein: recombinant; tags: N-terminal GST; dsDNA, one strand shown
T4 sequence: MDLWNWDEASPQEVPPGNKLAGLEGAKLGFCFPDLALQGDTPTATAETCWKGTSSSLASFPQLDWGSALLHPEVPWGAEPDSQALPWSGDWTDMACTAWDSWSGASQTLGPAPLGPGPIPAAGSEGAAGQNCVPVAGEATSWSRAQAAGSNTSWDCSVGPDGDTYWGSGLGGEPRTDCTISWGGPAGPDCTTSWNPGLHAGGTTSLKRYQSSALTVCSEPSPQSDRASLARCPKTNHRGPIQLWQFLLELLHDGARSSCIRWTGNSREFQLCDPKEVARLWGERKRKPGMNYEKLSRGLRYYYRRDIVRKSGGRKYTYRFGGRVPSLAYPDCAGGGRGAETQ
In short: as §1

[8] = target: T5, ELF3 (Homo sapiens, UniProt P78545 1-371); conditions: protein: recombinant; tags: N-terminal GST; dsDNA, one strand shown
T5 sequence: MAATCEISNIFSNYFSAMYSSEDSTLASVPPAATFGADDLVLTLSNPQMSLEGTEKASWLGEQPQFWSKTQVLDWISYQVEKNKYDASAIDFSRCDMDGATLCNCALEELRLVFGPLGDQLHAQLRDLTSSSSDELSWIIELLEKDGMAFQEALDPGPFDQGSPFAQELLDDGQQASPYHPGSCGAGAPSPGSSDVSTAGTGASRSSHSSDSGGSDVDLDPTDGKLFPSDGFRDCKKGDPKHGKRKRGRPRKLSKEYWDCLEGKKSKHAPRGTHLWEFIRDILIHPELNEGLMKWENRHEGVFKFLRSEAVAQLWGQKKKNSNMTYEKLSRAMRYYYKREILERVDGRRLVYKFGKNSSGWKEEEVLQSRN
In short: as §1

[9] = target: CRX (Homo sapiens, UniProt O43186 1-299); conditions: protein: recombinant; tags: N-terminal GST; dsDNA, one strand shown
CRX, sequence (O43186 whole entry): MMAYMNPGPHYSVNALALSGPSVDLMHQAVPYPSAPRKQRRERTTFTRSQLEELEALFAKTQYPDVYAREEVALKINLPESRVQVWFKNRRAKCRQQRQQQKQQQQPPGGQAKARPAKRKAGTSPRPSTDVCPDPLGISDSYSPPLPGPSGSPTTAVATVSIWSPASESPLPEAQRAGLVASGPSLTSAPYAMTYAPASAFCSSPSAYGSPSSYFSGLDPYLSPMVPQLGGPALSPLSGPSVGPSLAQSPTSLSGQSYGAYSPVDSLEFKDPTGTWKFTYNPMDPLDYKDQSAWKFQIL
In short: as §1

[10] = target: ETV1 (Homo sapiens, UniProt P50549 1-477); conditions: protein: recombinant; tags: N-terminal GST; dsDNA, one strand shown
ETV1, sequence (P50549 whole entry): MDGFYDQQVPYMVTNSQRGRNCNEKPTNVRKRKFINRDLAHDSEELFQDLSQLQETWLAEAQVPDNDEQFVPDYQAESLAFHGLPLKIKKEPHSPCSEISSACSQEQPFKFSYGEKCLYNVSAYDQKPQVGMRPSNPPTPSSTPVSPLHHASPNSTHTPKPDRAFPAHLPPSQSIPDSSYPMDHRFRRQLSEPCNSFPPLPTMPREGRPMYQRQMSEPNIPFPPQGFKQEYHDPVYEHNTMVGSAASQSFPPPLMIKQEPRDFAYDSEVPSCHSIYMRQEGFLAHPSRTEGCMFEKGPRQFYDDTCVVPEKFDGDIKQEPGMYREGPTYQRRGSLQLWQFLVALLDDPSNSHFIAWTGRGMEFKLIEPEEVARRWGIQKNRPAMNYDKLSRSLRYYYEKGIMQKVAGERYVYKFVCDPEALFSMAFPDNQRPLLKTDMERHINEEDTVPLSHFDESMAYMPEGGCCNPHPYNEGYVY
In short: as §1

[11] = target: T6, ERF (Homo sapiens, UniProt P50548 1-548); conditions: protein: recombinant; tags: N-terminal GST; dsDNA, one strand shown
T6 sequence: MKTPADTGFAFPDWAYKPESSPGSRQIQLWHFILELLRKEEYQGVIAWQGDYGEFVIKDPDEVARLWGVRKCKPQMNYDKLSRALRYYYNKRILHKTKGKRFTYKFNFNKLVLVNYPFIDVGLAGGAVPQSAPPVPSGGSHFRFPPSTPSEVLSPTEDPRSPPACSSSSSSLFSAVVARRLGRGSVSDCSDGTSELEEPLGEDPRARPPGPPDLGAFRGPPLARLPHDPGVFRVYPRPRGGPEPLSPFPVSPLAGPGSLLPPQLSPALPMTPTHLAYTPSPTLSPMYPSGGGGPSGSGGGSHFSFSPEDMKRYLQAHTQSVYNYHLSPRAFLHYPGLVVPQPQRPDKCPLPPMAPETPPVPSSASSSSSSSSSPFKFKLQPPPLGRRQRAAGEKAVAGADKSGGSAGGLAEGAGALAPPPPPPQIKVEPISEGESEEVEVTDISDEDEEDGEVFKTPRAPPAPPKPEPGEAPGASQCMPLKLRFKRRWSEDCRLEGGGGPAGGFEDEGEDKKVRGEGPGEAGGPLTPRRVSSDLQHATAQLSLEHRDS
In short: as §1

[12] = target: T7, ETV3L (Homo sapiens, UniProt Q6ZN32 1-361); conditions: protein: recombinant; tags: N-terminal GST; dsDNA, one strand shown
T7 sequence: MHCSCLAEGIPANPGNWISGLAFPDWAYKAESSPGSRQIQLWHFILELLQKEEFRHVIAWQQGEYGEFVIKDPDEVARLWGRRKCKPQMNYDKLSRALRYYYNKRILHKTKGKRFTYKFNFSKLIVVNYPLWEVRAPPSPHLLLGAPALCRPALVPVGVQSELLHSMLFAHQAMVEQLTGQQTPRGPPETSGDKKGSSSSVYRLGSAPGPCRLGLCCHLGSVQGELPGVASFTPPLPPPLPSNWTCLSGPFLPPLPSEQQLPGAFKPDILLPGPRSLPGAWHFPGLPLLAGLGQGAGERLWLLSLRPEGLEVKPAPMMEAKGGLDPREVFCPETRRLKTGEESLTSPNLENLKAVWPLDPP
In short: as §1

[13] = target: T8, ETS2 (Homo sapiens, UniProt P15036 1-469); conditions: protein: recombinant; tags: N-terminal GST; dsDNA, one strand shown
T8 sequence: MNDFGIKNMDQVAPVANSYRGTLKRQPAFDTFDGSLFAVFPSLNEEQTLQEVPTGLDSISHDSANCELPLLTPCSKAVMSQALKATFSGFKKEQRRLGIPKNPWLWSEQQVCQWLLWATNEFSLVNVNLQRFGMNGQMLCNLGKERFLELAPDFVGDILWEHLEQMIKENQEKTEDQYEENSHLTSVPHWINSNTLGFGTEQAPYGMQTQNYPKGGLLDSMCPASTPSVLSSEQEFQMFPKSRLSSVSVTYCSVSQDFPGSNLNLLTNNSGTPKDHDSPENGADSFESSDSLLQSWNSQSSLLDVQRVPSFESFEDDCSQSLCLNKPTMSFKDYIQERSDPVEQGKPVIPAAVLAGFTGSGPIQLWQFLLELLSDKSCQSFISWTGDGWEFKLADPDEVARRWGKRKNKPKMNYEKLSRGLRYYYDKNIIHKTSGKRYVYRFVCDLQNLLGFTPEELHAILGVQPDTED
In short: as §1

[14] = target: T9, SPDEF (Homo sapiens, UniProt O95238 1-335); conditions: protein: recombinant; tags: N-terminal GST; dsDNA, one strand shown
T9 sequence: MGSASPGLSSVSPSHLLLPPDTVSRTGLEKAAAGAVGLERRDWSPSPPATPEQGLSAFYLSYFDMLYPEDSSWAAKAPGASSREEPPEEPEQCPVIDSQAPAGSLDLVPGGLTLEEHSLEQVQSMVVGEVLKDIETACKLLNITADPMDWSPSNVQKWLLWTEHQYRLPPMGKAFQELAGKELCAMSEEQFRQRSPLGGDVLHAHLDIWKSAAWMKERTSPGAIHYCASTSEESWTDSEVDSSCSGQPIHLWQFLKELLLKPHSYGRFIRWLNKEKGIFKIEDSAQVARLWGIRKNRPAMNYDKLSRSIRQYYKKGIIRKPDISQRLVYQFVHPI
In short: as §1

[15] = target: T10, ETV7 (Homo sapiens, UniProt Q9Y603 1-341); conditions: protein: recombinant; tags: N-terminal GST; dsDNA, one strand shown
T10 sequence: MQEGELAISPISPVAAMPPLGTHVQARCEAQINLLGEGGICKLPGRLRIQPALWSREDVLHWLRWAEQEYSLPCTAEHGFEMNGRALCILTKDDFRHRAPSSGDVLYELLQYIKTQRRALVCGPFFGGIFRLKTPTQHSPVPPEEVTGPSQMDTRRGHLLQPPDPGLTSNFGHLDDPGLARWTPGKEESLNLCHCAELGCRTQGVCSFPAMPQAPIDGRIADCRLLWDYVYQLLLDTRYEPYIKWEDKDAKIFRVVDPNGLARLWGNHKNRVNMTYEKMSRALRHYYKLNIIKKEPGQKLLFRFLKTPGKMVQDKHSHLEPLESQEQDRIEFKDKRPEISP
In short: as §1

[16] = target: T11, ELF5 (Homo sapiens, UniProt Q9UKW6-2 1-255); conditions: protein: recombinant; tags: N-terminal GST; dsDNA, one strand shown
T11 sequence: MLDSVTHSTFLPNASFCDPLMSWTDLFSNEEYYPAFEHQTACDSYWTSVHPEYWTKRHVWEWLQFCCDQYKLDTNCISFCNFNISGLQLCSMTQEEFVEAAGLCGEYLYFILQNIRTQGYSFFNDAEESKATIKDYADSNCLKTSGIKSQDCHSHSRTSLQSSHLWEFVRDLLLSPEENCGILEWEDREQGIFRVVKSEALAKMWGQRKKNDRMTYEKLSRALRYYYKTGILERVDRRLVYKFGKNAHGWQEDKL
In short: as §1

[17] = target: T12, ETV3 (Homo sapiens, UniProt P41162-2 1-143); conditions: protein: recombinant; tags: N-terminal GST; dsDNA, one strand shown
T12 sequence: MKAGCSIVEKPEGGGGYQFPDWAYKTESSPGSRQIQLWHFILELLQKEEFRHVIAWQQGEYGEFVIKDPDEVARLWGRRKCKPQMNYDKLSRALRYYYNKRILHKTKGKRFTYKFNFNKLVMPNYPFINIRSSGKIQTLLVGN
In short: as §1

[18] = target: ETV6 (Homo sapiens, UniProt P41212 1-452); conditions: protein: recombinant; tags: N-terminal GST; dsDNA, one strand shown
ETV6, sequence (P41212 whole entry): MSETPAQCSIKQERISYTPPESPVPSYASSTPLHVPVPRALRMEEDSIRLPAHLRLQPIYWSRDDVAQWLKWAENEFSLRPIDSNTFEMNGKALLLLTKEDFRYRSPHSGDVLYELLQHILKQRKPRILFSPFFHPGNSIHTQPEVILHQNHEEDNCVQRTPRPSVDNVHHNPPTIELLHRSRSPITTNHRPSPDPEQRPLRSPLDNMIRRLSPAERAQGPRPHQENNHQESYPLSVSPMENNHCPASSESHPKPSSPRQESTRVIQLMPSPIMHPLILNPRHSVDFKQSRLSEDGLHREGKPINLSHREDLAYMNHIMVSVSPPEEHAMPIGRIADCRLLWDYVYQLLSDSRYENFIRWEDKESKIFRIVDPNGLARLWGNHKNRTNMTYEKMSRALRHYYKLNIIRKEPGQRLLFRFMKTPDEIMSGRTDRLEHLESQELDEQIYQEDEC
In short: as §1

Sequence: AATGGT
- binding signal [1]: 1.27 fold enrichment (6-mer frequency, TF over GST control)
- binding signal [2]: 1.46 fold enrichment (6-mer frequency, TF over GST control)
- binding signal [3]: 1.05 fold enrichment (6-mer frequency, TF over GST control)
- binding signal [4]: 1.35 fold enrichment (6-mer frequency, TF over GST control)
- binding signal [5]: 1.43 fold enrichment (6-mer frequency, TF over GST control)
- binding signal [6]: 1.38 fold enrichment (6-mer frequency, TF over GST control)
- binding signal [7]: 1.32 fold enrichment (6-mer frequency, TF over GST control)
- binding signal [8]: 1.25 fold enrichment (6-mer frequency, TF over GST control)
- binding signal [9]: 1.1 fold enrichment (6-mer frequency, TF over GST control)
- binding signal [10]: 1.43 fold enrichment (6-mer frequency, TF over GST control)
- binding signal [11]: 1.38 fold enrichment (6-mer frequency, TF over GST control)
- binding signal [12]: 1.33 fold enrichment (6-mer frequency, TF over GST control)
- binding signal [13]: 1.33 fold enrichment (6-mer frequency, TF over GST control)
- binding signal [14]: 1.27 fold enrichment (6-mer frequency, TF over GST control)
- binding signal [15]: 1.41 fold enrichment (6-mer frequency, TF over GST control)
- binding signal [16]: 1.43 fold enrichment (6-mer frequency, TF over GST control)
- binding signal [17]: 1.4 fold enrichment (6-mer frequency, TF over GST control)
- binding signal [18]: 1.39 fold enrichment (6-mer frequency, TF over GST control)
